Structures are written as SMILES. About 1,100 (1.7%) of roughly 63,000 compounds were called active.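 Rule for the calls: active = compounds whose percent cytotoxicity in the single-dose primary screen, scaled between solvent and toxic-drug controls, exceeds 50; inactive = the rest.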 The sample as a whole holds a higher share of actives than the screen did. Potency and affinity values are given separately.

These results are taken from PubChem BioAssay AID431 (Sanford-Burnham Center for Chemical Genomics, 2006).

The assay in a line: cytotoxicity in KRAS-transformed pancreatic duct cells, primary screen, cell-based, fluorescence, HTS (AID 431).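 Note: 0% = DMSO solvent wells and 100% = doxorubicin-treated wells.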 As to conditions: HPDE-C7K KRASV12 cells, Alamar Blue viability, 48 h; at 10 µM; hits give high values. A general note: The colour change of resazurin is a common sign of viable cells or microbes.
In the case of `CC(=O)N(CCc1ccccc1C)Cc1cc2cc3c(cc2[nH]c1=O)OCO3`, the cytotoxicity was 53.3% (active).
For the compound `O=C(c1ccccc1F)N1CCN(c2cccc(C(F)(F)F)c2)CC1`, the cytotoxicity is -5.2% (inactive).
The figure for `CCOC(=O)c1ccc(OCC(=O)c2ccc(O)cc2O)cc1` is 11.9% (inactive).
As to `COc1ccc(OC)c(C2=Nn3c(nnc3-c3cc(OC)c(OC)c(OC)c3)SC2)c1`, the cytotoxicity is 10.4% (inactive).
In the case of `CCC(CC)C(=O)NCCc1cc2c(OC)ccc(OC)c2[nH]c1=O`, the cytotoxicity was 7.1% (inactive).
With `CCCCOC(=O)c1ccc(NC(=O)c2cnccn2)cc1`, the cytotoxicity is 10.3% (inactive).
As to `Cc1ccc(S(=O)(=O)N(C)CCCC(=O)NCc2ccc3c(c2)OCO3)cc1`, the cytotoxicity is -7.5% (inactive).
Under `COC(=O)C1=C(N)OC2=C(C(=O)CC(C)(C)C2)C1c1ccoc1` (stereo not given) stands -4% (inactive); under `Cc1oc2cc(O)ccc2c(=O)c1-c1cnn(-c2ccccc2)c1`, 22.6% (inactive); under `COc1cc(C2C(C(=O)OC(C)C)=C(C)Nc3[nH]c(=O)[nH]c(=O)c32)ccc1O` (stereo not given), -5.8% (inactive).
The figure for `N#CCc1nc(CSc2nc3ccccc3o2)cs1` is -5.5% (inactive).
The figure for `O=C(Nc1ccc(C(F)(F)F)cc1Cl)c1ccc(Cn2cc(Br)cn2)o1` is 124% (active); for `CCOC(=O)c1c(C)oc2c1c(C=NC1CCS(=O)(=O)C1)c(O)c1ccccc12` (stereo not given) it is 23.8% (inactive).
Consider `COCCN(C(=O)Cc1cccs1)c1nnc(-c2ccncc2)s1`, for which the cytotoxicity was -16.9% (inactive).
Under `CCN(CC)c1nc(-c2cccc(OC)c2O)nc2ccccc12` stands -8.4% (inactive); under `CCOC(=O)c1c(C)oc2c1c(C(c1cccnc1)N1CCN(C)CC1)c(O)c1ccccc12` (stereo not given), 125% (active); under `O=C(NCc1ccoc1)c1ccc(NC(=O)c2ccccc2Cl)cc1`, -12.8% (inactive).
Under `CCN(CC)c1ccc2c(C)c(CN3CCOCC3)c(=O)oc2c1` stands 26.6% (inactive); under `Oc1cccc2ccc(Nc3ccccn3)nc12`, 124% (active).
On to `Cc1cccc(Nc2ccccc2C(=O)O)c1C`, for which the cytotoxicity was 6% (inactive).
Turning to `CCOc1ccc(C2C=C(c3ccc(C)cc3)Nc3nnnn32)cc1` (stereo not given), the cytotoxicity was -11% (inactive).
The figure for `COC(=O)CC1Oc2ccccc2N(Cc2ccc(C)cc2)C1=O` (stereo not given) is 1.3% (inactive); for `Cc1cccc(NC(=O)c2cc3n(n2)C(C(F)(F)F)CC(c2ccc4c(c2)OCO4)N3)c1` (stereo not given) it is 75.8% (active).
`COc1cc(S(=O)(=O)N2CCCC3(CCCCC3)C2)ccc1-n1cnnn1`: the cytotoxicity was 76% (active).
Under `Cn1c(=O)oc2cc(S(=O)(=O)NC3CCCc4ccccc43)ccc21` (stereo not given) stands -4% (inactive); under `C=COC(=O)CSc1nc(-c2cccs2)ccc1C#N`, 40.6% (inactive).
The figure for `CCOC(=O)c1c(NC(C)=O)no[n+]1[O-]` is -10.4% (inactive); for `Cc1cccc(S(=O)(=O)Nc2cccc(-c3cn4ccsc4n3)c2)c1` it is 31.3% (inactive).
With `O=C(CSc1n[nH]c(-c2ccncc2)n1)NC1CCS(=O)(=O)C1` (stereo not given), the cytotoxicity is -7.5% (inactive).
Under `COc1ccccc1NC(C)=O` stands -2.1% (inactive); under `Cc1ccc2occ(CN3CCN(c4ccccc4)CC3)c(=O)c2c1`, -18.2% (inactive); under `Cc1ccccc1Cc1c(C)nc2c(C(=O)N3CCN(Cc4ccc5c(c4)OCO5)CC3)cnn2c1C`, -9.2% (inactive).
Under `CCCCCc1cc(O)c2c(C)cc(=O)oc2c1` stands 39.2% (inactive).
The figure for `c1ccc(Cn2nnc3c(N4CCCCCC4)ncnc32)cc1` is -2.6% (inactive); for `Nc1cc(C(=O)N2CCCC2)cc(C(=O)N2CCCC2)c1` it is 6.7% (inactive).
For `Clc1ccc(-c2nnc(-c3ccc(Br)o3)o2)c(Cl)c1`, the cytotoxicity is 19.1% (inactive).
As for `N#Cc1nc(-c2ccc(F)cc2)oc1NCc1ccccc1`, the cytotoxicity is -1.5% (inactive).
The figure for `CCC(CC)C1C(C#N)=C(N)Oc2n[nH]c(C)c21` (stereo not given) is 56.7% (active); for `OCCN1CCN(C(=S)c2ccc(Cl)cc2)CC1` it is -18.6% (inactive); for `COc1ccc(C2CC(=O)c3c(C)nc(N4CCN(Cc5ccccc5)CC4)nc3C2)cc1OC` (stereo not given) it is 39.3% (inactive).
The figure for `CCOC(=O)c1c(NC(N)=O)sc(C)c1C` is 7.3% (inactive); for `Cn1cccc1C(C(=O)NC1CCCCC1)N(C(=O)Cc1cccs1)C1CC1` (stereo not given) it is -22.4% (inactive).
As to `COc1ccccc1C1C=C(c2ccccc2)Nc2nnnn21` (stereo not given), the cytotoxicity was 25.4% (inactive).
`COc1cccc(CN(C)CC(=O)NC(=O)NCc2ccco2)c1`: the cytotoxicity was -9.5% (inactive).
The figure for `CN(C)S(=O)(=O)n1cnc(-c2ccccc2)c1-c1ccccc1` is -11.5% (inactive); for `CCCCNC(=O)c1ccccc1C(=O)NCCCC` it is -2.3% (inactive).
Under `COc1ccc(C2C(C(C)=O)=C(C)Nc3ncnn32)cc1OC` (stereo not given) stands -18.7% (inactive).
The figure for `COc1ccc(COC(=O)c2ccc(N3CCCC3=O)cc2)cc1F` is 0.9% (inactive); for `CCOC(=O)c1c(C)oc2ccc(NS(=O)(=O)c3ccc4c5c(cccc35)C(=O)N4)cc12` it is 69.9% (active); for `CCC(c1nnnn1Cc1ccco1)N(CCc1ccccc1)Cc1cc2cc(C)ccc2[nH]c1=O` (stereo not given) it is 36% (inactive).
`Cc1c(/C=N/n2cnnc2)c2ccccc2n1CCOc1ccccc1`: the cytotoxicity is 43.4% (inactive).
For `Cc1ccc(NC(=O)CCn2c(=O)oc3ccccc32)c(C)c1`, the cytotoxicity is -9.2% (inactive).
The figure for `NS(=O)(=O)c1ccc(NC=C2C(=O)OC3(CCCCC3)OC2=O)cc1` is 8.5% (inactive); for `O=C(NCCc1ccccc1)c1cnn2c(C(F)F)cc(C3CC3)nc12` it is 6.9% (inactive); for `COc1ccc2c(c1OC)C(=O)N1c3ccccc3C(=O)N(c3ccc(F)cc3)C21` (stereo not given) it is 12.3% (inactive).
The figure for `COc1ccc2c(c1)CCc1c(C(=O)NCc3ccc(F)cc3)noc1-2` is 1.6% (inactive); for `Cc1ccc2c(c1)N(CCC(=O)NCc1ccc3c(c1)OCO3)C(=O)CO2` it is -4.5% (inactive); for `Cc1ccc(Nc2cc(C)nn2-c2nc(C)cc(=O)[nH]2)cc1` it is 101% (active).
For `Nc1c(S(=O)(=O)c2ccccc2)c2nc3ccccc3nc2n1/N=C/c1ccco1`, the cytotoxicity was 45.3% (inactive).
For `O=C(CSc1ncnc2ccccc12)N1CCCC1`, the cytotoxicity was -10.1% (inactive).
The figure for `O=C(Nc1ccc(-c2nc3ccccc3o2)cc1)c1ccc2c(c1)OCO2` is 2% (inactive); for `O=S(=O)(Nc1nccs1)c1ccc2c(c1)OCCO2` it is 5.1% (inactive); for `Cn1c(SC2=CS(=O)(=O)c3ccccc32)nc2ccccc21` it is 86.7% (active).
With `COc1ccc(NS(=O)(=O)c2cc(OC)ccc2NC(=O)c2cc(C)oc2C)cc1`, the cytotoxicity is 48.5% (inactive).
Take `COc1ccccc1C(=O)N1CCN(c2cccc(C(F)(F)F)c2)CC1`: the cytotoxicity was 62.5% (active).
With `O=C(CSCc1ccccc1)Nc1nccs1`, the cytotoxicity was -4.5% (inactive).
The figure for `COc1ccc(NC(=O)CSc2nnc(-c3ccccc3)n2Cc2ccco2)c(OC)c1` is -5.5% (inactive); for `COc1ccc(N2CCN(C(c3ccccc3)c3nnnn3Cc3ccc(F)cc3)CC2)cc1` (stereo not given) it is -7.5% (inactive); for `CCOC(=O)c1c(NC(=O)c2cccs2)sc(C)c1CC` it is 2.4% (inactive).
For the compound `COc1ccc(-c2cc(C(F)(F)F)nc(SCC(=O)Nc3cc(C)on3)n2)cc1`, the cytotoxicity is -11.8% (inactive).
Under `Cc1cc(C)cc(N2C(=O)CC(N3CCOCC3)C2=O)c1` (stereo not given) stands 1.2% (inactive); under `CCN(CC)c1ccc2c(c1)OC(N)=C(C#N)C2c1cccnc1` (stereo not given), 70.8% (active).
As to `COc1ccc(C(N)=O)cc1NC(=O)CC(O)(C(F)(F)F)C(F)(F)F`, the cytotoxicity was -2% (inactive).
In the case of `N#Cc1c(N2CCCCC2)nc(N2CCCCC2)c2c1CCN(Cc1ccccc1)C2`, the cytotoxicity was -4.7% (inactive).
Take `CC(C)CC(=O)Nc1ccccc1N1CCCC1`: the cytotoxicity is -13.9% (inactive).
The figure for `CCCCCCOC(=O)C(C#N)c1nc2ccccc2nc1N1CCN(CC)CC1` (stereo not given) is 5.9% (inactive).
Under `COc1ccc(CNC(=O)C2CCCN2S(=O)(=O)c2ccc(S(=O)(=O)N(C)C)cc2)cc1` (stereo not given) stands -14.8% (inactive); under `CCOc1ccc(OCc2ccc(C(=O)O)o2)cc1`, -2.9% (inactive).
The figure for `O=C(Nc1ccccc1C(=O)N1CCCCCC1)c1cccc(S(=O)(=O)N2CCOCC2)c1` is 6.4% (inactive).
As for `CCN(Cc1ccccc1)S(=O)(=O)c1ccc(C(=O)Nc2nnc(C3CC3)o2)cc1`, the cytotoxicity is 6.4% (inactive).
As to `Cc1[nH]nc2c1C(C(C)C)C(C#N)=C(N)O2` (stereo not given), the cytotoxicity was 7.9% (inactive).
The figure for `CCCCCC(=O)Nc1cccc(-c2nc3ncccc3o2)c1` is -7% (inactive).
For `Cc1cc(C(=O)CN2C(=O)NC(c3ccccc3)(c3ccccc3)C2=O)c(C)n1Cc1ccco1`, the cytotoxicity is 3.5% (inactive).
For the compound `CC(C)NC(=O)CN1CCN(c2ncccn2)CC1`, the cytotoxicity was -7.7% (inactive).
The figure for `COc1ccccc1OCc1nnc(SCC(=O)Nc2ccc(C)cc2)n1C` is -9.9% (inactive); for `CCOC(=O)N1CCN(C(=O)c2cc(-c3ccc(OCC)cc3)nc3ccccc23)CC1` it is 63.5% (active); for `O=c1cc(CN2CCN(c3ccc(F)cc3)CC2)nc2sccn12` it is -7.8% (inactive).
`CCCc1nc(-c2cc3ccc(C)cc3[nH]c2=O)no1`: the cytotoxicity was 6.3% (inactive).
The figure for `CC(=O)Nc1ccc(NC(=O)c2ccccc2F)cc1` is 8.8% (inactive); for `COc1ccccc1C(=O)Oc1cc(N)n(S(=O)(=O)c2ccc(C)cc2)n1` it is -5.5% (inactive); for `COc1ccc(OC)c(NC(=O)c2cnc3ccccn3c2=O)c1` it is 12.6% (inactive).
With `COc1ccc(-c2noc(CCC(N)=O)n2)cc1OC`, the cytotoxicity is 7.2% (inactive).
Under `O=C1CC(O)(C(F)(F)F)Oc2c1ccc1ccccc21` (stereo not given) stands 88.6% (active); under `CCOc1ccc(N2Cc3ncccc3C2=O)cc1`, -0.1% (inactive).
As to `COc1ccccc1-n1cnc2cc(NCc3ccco3)ccc21`, the cytotoxicity was 66.4% (active).
Under `O=C1C(Cl)=C(NCC2CCCO2)C(=O)N1CCc1ccccc1` (stereo not given) stands -4.3% (inactive).
Regarding `CCC1Oc2ccc(C)cc2N(CC(=O)NCCC2=CCCCC2)C1=O` (stereo not given), the cytotoxicity was 0% (inactive).
With `COCCCn1c(SCC(=O)N2CCCCC2C)nnc1-c1ccco1` (stereo not given), the cytotoxicity was -0.2% (inactive).
Under `Cc1nnc(SCC(=O)Nc2ncc(Cc3ccc(F)cc3)s2)n1N` stands -4.8% (inactive); under `Cn1c(=O)[nH]c(=O)c2c1nc(Sc1ncccn1)n2CCCc1ccccc1`, 3.9% (inactive).
